High-throughput results as filed in PubChem BioAssay.
An excerpt weighted towards active compounds, which were near 3.5% of everything screened.
GPR151 activ: activators of human GPR151. activation, % at 11.2 µM. Q8TDV0. 650,000 compounds, 1% hits. PathHunter beta-arrestin GPR151 cells, luminescence; in the data active means activation above about 4.9%;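 further: 0% = median of compound wells and 100% = cells with positive control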
TEAD-YAP inh: TEAD-YAP interaction inhibition | HEK-TIYL cells, TEAD-Gal4/YAP UAS-luciferase luminescence | inhibition, % at 9.12 µM | 640,000 compounds, 1.4% hits | AID 1259422; in the data active means inhibition above about 32%;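 further: 0% = median of test compound wells and 100% = reference inhibitor wells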
FBW7 act: human FBW7 E3 ligase activation, primary screen. AlphaScreen FBW7–phospho-cyclin E peptide binding, activator screen. normalized activity (activation), % at 26.1 µM. AID 1259310. Q969H0. 650,000 compounds, 0.13% hits; in the data active means normalized activity above about 1.9%;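 further: purified mutant Fbw7 with reduced substrate affinity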
Target sequence (Q969H0 whole entry, looked up): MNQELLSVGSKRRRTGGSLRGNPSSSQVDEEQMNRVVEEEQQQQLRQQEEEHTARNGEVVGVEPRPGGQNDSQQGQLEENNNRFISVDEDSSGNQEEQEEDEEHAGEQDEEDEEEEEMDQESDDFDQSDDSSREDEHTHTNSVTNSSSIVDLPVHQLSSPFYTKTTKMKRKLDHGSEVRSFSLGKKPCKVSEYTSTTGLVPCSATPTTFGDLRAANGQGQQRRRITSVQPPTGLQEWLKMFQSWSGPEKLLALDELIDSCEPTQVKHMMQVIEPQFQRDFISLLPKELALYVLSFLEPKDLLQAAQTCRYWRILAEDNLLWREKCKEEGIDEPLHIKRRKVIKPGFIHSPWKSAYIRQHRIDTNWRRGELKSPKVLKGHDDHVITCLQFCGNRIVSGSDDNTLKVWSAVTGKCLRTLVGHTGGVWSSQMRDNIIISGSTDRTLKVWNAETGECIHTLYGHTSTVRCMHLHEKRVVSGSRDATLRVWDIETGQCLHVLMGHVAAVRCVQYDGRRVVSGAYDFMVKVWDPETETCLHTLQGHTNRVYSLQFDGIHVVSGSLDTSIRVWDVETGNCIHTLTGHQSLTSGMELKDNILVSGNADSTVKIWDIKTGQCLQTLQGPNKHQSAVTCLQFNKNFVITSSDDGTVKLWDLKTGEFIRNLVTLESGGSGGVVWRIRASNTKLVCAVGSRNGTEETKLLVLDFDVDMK
MITF primary: human MITF inhibition, primary screen. AlphaScreen MITF homodimerization, bead proximity signal. inhibition, % at 2.6 µM. 650,000 compounds, 0.91% hits. AID 1259374; in the data active means inhibition above about 50%;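 further: 0% = vehicle wells with protein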
GPR151 confirm: human GPR151 activation, confirmation screen; shares compounds with GPR151 activ; GPR151 PathHunter beta-arrestin cells, luminescence, 90 min; % of EA-reagent control over plate median; activation, % at 11.2 µM; 6,700 tested, under 10 active; AID 1508609;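 active means mean percent activation across replicates above the confirmation screen cutoff of 4.91%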
GPR119 counter: activates human GPR119 in a GPR151 counter-screen | shares compounds with GPR151 activ | AID 1508611 | 6,700 compounds, 0.3% hits | GPR119 PathHunter beta-arrestin cells, luminescence, 90 min; 0 = compound-well median, 100 = enzyme-acceptor control | activation, % at 11.2 µM;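 active means mean percent activation in the counterscreen above 29.09%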;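 further: counterscreen on off-target GPR119 to flag nonselective hits from the GPR151 activator screen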
* hit, by the source's call; ! = a repeat was not active.

Results for CCN(Cc1ccccc1)C(=O)CCS(=O)(=O)c1ccc2c(c1)OCC(=O)N2 ?
GPR151 activ: 0; TEAD-YAP inh: 10; FBW7 act: 0; MITF primary: 10

How did COc1cc(C(=O)OCC2CC(c3ccccc3)=NO2)cc(OC)c1OC (configuration not stated) do in these assays?
GPR151 activ: 5.4*; TEAD-YAP inh: 3; FBW7 act: 0; MITF primary: 3; GPR151 confirm: -1; GPR119 counter: -10

How did COc1ccc(/C=N\NC(=O)c2cncc(Br)c2)cc1OC do in these assays?
GPR151 activ: 1; TEAD-YAP inh: -3; FBW7 act: 0; MITF primary: 15

Results for CCOc1ccc(-c2cc(=O)[nH][nH]2)cc1 ?
GPR151 activ: 0; TEAD-YAP inh: -6; FBW7 act: 0; MITF primary: 5

How did Cc1cc(O)c2c(c1)C(=O)c1cccc(O)c1C2=O do in these assays?
GPR151 activ: 0; TEAD-YAP inh: -3; FBW7 act: 0; MITF primary: 15

Results for NC(=O)c1cccn1Cc1cccc(Cl)c1 ?
GPR151 activ: 1; TEAD-YAP inh: 6; FBW7 act: 0; MITF primary: 3

Results for CCN(CC)c1nc(Nc2ccc(N3CCOCC3)cc2)nc(Nc2cc(OC)c(OC)c(OC)c2)n1 ?
GPR151 activ: 9.3*!; TEAD-YAP inh: -2; FBW7 act: 0; MITF primary: 8; GPR151 confirm: 0; GPR119 counter: 5

Results for CC(=O)Nc1cccc(NC(=O)CSc2nnnn2-c2ccc3c(c2)OCO3)c1 ?
GPR151 activ: 5.6*; TEAD-YAP inh: -1; FBW7 act: 1; MITF primary: 6; GPR151 confirm: 0; GPR119 counter: 11

Results for COc1cc(-c2nc(-c3ccccc3)c(-c3cccs3)[nH]2)cc(OC)c1OC ?
GPR151 activ: 5.0*; TEAD-YAP inh: -3; FBW7 act: 0; MITF primary: -5; GPR151 confirm: -1; GPR119 counter: -5

Results for C=CCOc1ccc(/C=C2\C(=O)NC(=O)N(C)C2=O)cc1Br ?
GPR151 activ: 5.7*; TEAD-YAP inh: 4; FBW7 act: 0; MITF primary: 14; GPR151 confirm: 1; GPR119 counter: 8

How did O=C(O)Cc1c(-c2ccccc2)c2cc(Br)ccc2[nH]c1=O do in these assays?
GPR151 activ: 1; TEAD-YAP inh: 1; FBW7 act: 0; MITF primary: -4

How did CCOC(=O)C1CCN(Cc2cccc(OC)c2O)CC1 do in these assays?
GPR151 activ: 0; TEAD-YAP inh: -3; FBW7 act: 0; MITF primary: 19

What do the screens show for `O=C(NCc1ccc(N2CCCC2=O)cc1)c1cn(Cc2ccccc2)nn1`?
GPR151 activ: 7.4*; TEAD-YAP inh: -1; FBW7 act: 0; MITF primary: 9; GPR151 confirm: 1; GPR119 counter: 7

Results for C=CCSc1nnc(C2CCCN(Cc3cc(OC)c(OC)c(OC)c3)C2)n1C (configuration not stated) ?
GPR151 activ: 0; TEAD-YAP inh: -2; FBW7 act: 0; MITF primary: -5

Results for Cc1nc2ncccc2c(=O)n1-c1ccc(F)c(NC(=O)c2cccc(Br)c2)c1 ?
GPR151 activ: 0; TEAD-YAP inh: -17; FBW7 act: 0; MITF primary: 16

What do the screens show for `C/C(=N\Nc1ccccc1[N+](=O)[O-])c1ccc(Cl)c([N+](=O)[O-])c1`?
GPR151 activ: 1; TEAD-YAP inh: -6; FBW7 act: 0; MITF primary: 9

Results for O=c1cc2oc3cc(O)c(O)cc3c(-c3ccccc3)c-2cc1O ?
GPR151 activ: 6.2*; TEAD-YAP inh: 13; FBW7 act: 0; MITF primary: 104*; GPR151 confirm: -1; GPR119 counter: 2
